According to the supplement of paper PMC12632987:

T1: FBXL12, Q9NXK8
T1 chain: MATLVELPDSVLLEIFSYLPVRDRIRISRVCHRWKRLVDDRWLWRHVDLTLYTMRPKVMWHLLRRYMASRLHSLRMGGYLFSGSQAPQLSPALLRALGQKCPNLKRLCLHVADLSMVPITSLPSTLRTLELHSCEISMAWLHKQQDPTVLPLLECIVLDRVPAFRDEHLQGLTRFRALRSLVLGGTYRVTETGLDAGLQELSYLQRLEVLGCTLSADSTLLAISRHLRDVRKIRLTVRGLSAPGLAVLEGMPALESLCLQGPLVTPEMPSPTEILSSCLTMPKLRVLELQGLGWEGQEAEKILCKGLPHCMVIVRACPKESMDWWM

B1: FBXL12_hotspot_186_40 (protein)
chain: MELRVRFSPDMSVAQRRAGADIAVAILEGLAERGEIEELVEAARSLLDSLEAARARIQDPEFAAVAAAALARIAAILEEAAKRYPENEEIKEALARVKAA
B2: FBXL12_hotspot_186_38 (protein)
chain: MELRIRFSPTMSVEQMRAGAQIAVDILRELARRGRWEDLVEAARSLLESLRAARARIRDPEFAEVAAEALERVAAILEEAAKRHPDDEAIHAALEEVKAA
B3: FBXL12_hotspot_141_10 (protein)
chain: RGLVIVIATAAVPEEVRAAVRAAAREAAAAAGVALRFEEAEDEEAAEELRERLLAEAEEEGYDAVGVLVLTSPEMSAERAIAYVRALVAFVAARVARLEA
B4: FBXL12_hotspot_186_39 (protein)
chain: MELRVRFSEDMSVEQMRAGLDIAVAILEGLAERGRIEDLVAAARSLLDSLEAGRARIKDPAFDEVVDDALRRIAAILERAAERYPDNEELRAALERVRAA
B5: FBXL12_hotspot_186_29 (protein)
chain: SDLQVRVRLGDDLETTRSTLEYAVALAAALKARGLTASLRSLARSVRESAIARLRASDDPEIYEAIRAALEALAAVVADDPEARAIVEEALAEVERLRAE
B6: FBXL12_hotspot_186_33 (protein)
chain: MELRVSLSADMTPEQMRANAEIAVAIVAGLAERGRVEDLVAAARSLAASLRAAVARLQRPEVAAIAAEALARLAEIVAAAAARHPDNEDLRAALAELRAA
B7: FBXL12_hotspot_186_37 (protein)
chain: MLLRVSFSPDDSPAQIQAGVDIAVAIVEGLAERGRLEDFVEAARSLLESLRANAARIKRPEAQAVFDAAVARLAEIAEEVAERYPENEEIKELLEELREA
B8: FBXL12_hotspot_16_19 (protein)
chain: KDIILSVGVEEAERVEPSLELALEIVKGLKEAGVDRINVVIYAETEEAYKKIEELKDTILKEIEEAVKEAGGKLSVHKTKEAAEKEIERILEEIDKREEE
B9: FBXL12_hotspot_141_11 (protein)
chain: KGLLIVIMTSSIPEEKREEIKKHAEEAAKKAGIELIFEVAENEEEAEKIKEELLKEAEEKGYDVIGVLTVTDPNMDVERVKAYVEALVEWIKAKLEQLKA
B10: FBXL12_hotspot_186_41 (protein)
chain: MEVRVSVPADAPLEVVRSTMKYAVELAKELKERGELEALASLGKSLVKLRKELKKAGAPEEKLKAVDEAIKEVAKILEEALKEHPDNEELKKALEELKKA
B11: FBXL12_hotspot_16_17 (protein)
chain: RDIVVVVGLLTAERVRSTLERAAEIVEGLRAAGVDRINVVIYAETEEAWAELERLEPTIVARIRAAVAAAGGELHIHRTREEAEKTREEILAEIDEEEEA
B12: FBXL12_hotspot_186_26 (protein)
chain: MDLQIRVTLSPDLETARSGLEYAVGLLESLVERGLLESARSLVRSLIEAARKLVKETKDPEVRAAVIEALRRVAEILAKRPELEESRRLVEEAIKELEEE
B13: FBXL12_hotspot_186_27 (protein)
chain: QQLEFRVVTRLDPEITRSTLDTAIGLVESLLERGLIEQAKSAAEAILEEIERTLAESDDPEIHAILAESLRRLAEVLSRDPRLAPLLERARELLARIEAR
B14: FBXL12_hotspot_186_35 (protein)
chain: MKLRISFAPTDSPEQIRAGVDIAVAIVAGLAAAGRLEDFVEAVRSLLESLQANRARIQRPEHHAVFDAAIERLAALAAEVAAAHPDNAEVAAALARLKAA
B15: FBXL12_hotspot_147_15 (protein)
chain: MEVTIRVVLGPGSESTVETAIALAAGLHEAGVEKIRIEVEAEDPEEALRAAERLAVEVGRKADVDEILAYDSRTGELLKRLDREEIKEIREEAERREREA
B16: FBXL12_hotspot_16_18 (protein)
chain: REIIVVVGLLEAERVESTLTTARDIVAGLREAGVDRVDVVIYTETPEAAAKLAELRPTIVAAIEAEVAAAGGRLSVHDTREAAEATREAILAEIDEREAA
B17: FBXL12_hotspot_186_36 (protein)
chain: MELRVRFGPDDSVEQMRAGVDIAVAIVEGLAEAGRLEDFVEAARSLLDSLEANAARIKDPAHRAVFAEAVARLLEIAERVAKAYPENEDIKEVAERLKAA
B18: FBXL12_hotspot_162_16 (protein)
chain: MKRLLILSFVIKATESPEEAKKRLKQFEEYALEMIEEALKNPEFKVVVVLASDGSPEDLEWVKEAAKRIKEKFPEVEVEVFETGEAAEKRIEELEEEAER
B19: FBXL12_hotspot_147_14 (protein)
chain: MKVTIRVVLEEGSETTVEMAIELAKGLHEAGVEEIRVEVEARDPEVALAAAERLAVEIGRGADVAEIRAFDRETGELLRRLDREEIRRIRAAAEEAEAAA
B20: FBXL12_hotspot_16_22 (protein)
chain: KIMIIKVVAATPEAARGTIETATKIAKGLMEAGVDAVILQAVAEKEEILPFLKELVEEKEKELKEVAKKYGSKLEVFVGTAADLEELEKEVKEKEKELEA
B21: FBXL12_hotspot_16_20 (protein)
chain: KIMIIRVVAGTEEEARSSVETAKKIAIGLMEAGVDAIILEAIAEKEELLPFLKELVEEKEKELREAAKKYGAKLRILVGTLDDLEELRAQAEAIAAELEA
B22: FBXL12_hotspot_147_13 (protein)
chain: REVTVVVQLGAQAESTARYAAELVVGLGEAGVGRIRVVVRSARLEDALLAARELARAVARLPESVEVEVTFEGLSPEDVARARAVYEATLAAERAAQAAA
B23: FBXL12_hotspot_186_34 (protein)
chain: MELKITLSEDMSVEQMEAGLKLAVEILQGLRDRELLDDLVAAARSLLKSLKENVARIKKPEFKEVAKKALEEVAKIVKEAAERFPEVEELKEVAKELEEA
B24: FBXL12_hotspot_186_28 (protein)
chain: SDLEVRVTLGEDLETTKSTLDYAVALAEALKARGLTGSLRSLARSFRESAIARLKKSDDPEIYDAILEAAEKLREVVADDPEAKAIIDEAIAEIKAIKAE
B25: FBXL12_hotspot_16_23 (protein)
chain: KIMVVRVRGRTPEELRPTLDRAVEIAIGLMKAGVDAIIFVAVVERAEDLPAVEALVAERRAALEAAAKEHGSKLEVVVGVAADEEAVEARVKALEEELEA
B26: FBXL12_hotspot_186_30 (protein)
chain: MDLEVRVGLGEDLETTKSTLDYAVALAEALAARGLTASLVSLARSVRESAIEVLKKTKDEEIYEAILEALKRMAEIVKDNPEALAIVEEAIKEVEKLKKE
B27: FBXL12_hotspot_186_31 (protein)
chain: KDLQVRVRLGLDLETTRSTLRYAVALAEALKARGLTASLRSLARSLRESAIEVLKKTKDEEIYEAILEALEELAKVVADDPEALAIVKEAIEEVERLKEE
B28: FBXL12_hotspot_147_12 (protein)
chain: REMTVVVQLGSSAESTAAYAAEVVLGLAQAGVDRIRVVVRTRDHEQALLAARELARADARAPASVTIELTFEGLTPEQVAEALAVYAETLAAERARLAAA
B29: FBXL12_hotspot_16_24 (protein)
chain: PVRILVIRQASTQRTPEGVAYQREAAVAAARAGMDAVILVGLAEREEDVPEMEALVADFEAAVRAANPDIIVEGAVARTEEEAEALKAALLARVEARLAA
B30: FBXL12_hotspot_16_21 (protein)
chain: KIMIIKVVAPTEEAARSGIETATKIAKGLMEAGVDAIILLAVAEEEALLPFLEELVEKHKEELEEAAKKYGAKLKVIVGTRADLAALEAEAEAIAAELEA
B31: FBXL12_hotspot_186_32 (protein)
chain: MELRVSLSASMSVEQMRANAEIAVAIVEGLAERGLWEDLDAAARSLAASLRAAVERLQRPEAAAVAAEALERLAEIVARALEEHPENERLAATLAEIRAA
B32: FBXL12_hotspot_186_25 (protein)
chain: QRIEVRVSFSEDLEQARAGLELAIGLLEALLARGLIESAASLARSTVRAARELAARTDDEEVKRLLAEGLERIAEILRKHPELAEELEEVERAAREIRER

Target: T1, FBXL12, Q9NXK8
Assay: median log2 fold change of GCK-ALFA target abundance (FLAG IP / Myc IP barcode read proportion) (log2 ratio); each designed protein is fused to an ALFA-tag nanobody in HEK293 cells to bring the named protein to FLAG-tagged glucokinase (GCK); Myc marks an untargeted standard; higher = target protein stabilised (more abundant)
Conditions: target protein: 3xFLAG-MCP-GCK-ALFA reporter; HEK293 landing pad (RPLP)
Description: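 LABEL-seq trans screen in HEK293 landing-pad cells. Each de novo designed 100-aa effector handle, binding the indicated effector (E3 ligase, DUB or autophagy protein), is fused to a constant NbALFA target handle and induced with 2 ug/mL doxycycline. A FLAG-MCP-GCK-ALFA target and a Myc-MCP standard reporter were transfected, and after 48 h circRNA barcodes were recovered by anti-FLAG and anti-Myc IP and sequenced. The value is the median across barcodes (at least 3 per design) of log2(FLAG/Myc read-proportion ratio), with the two transfection replicates pooled. Negative values mean degradation and positive values mean stabilisation of the target.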

Row | Binder | median log2 fold change
1 | B1 | 0.165
2 | B2 | -0.00819
3 | B3 | -0.0786
4 | B4 | 0.222
5 | B5 | -0.229
6 | B6 | 0.143
7 | B7 | 0.172
8 | B8 | -0.0797
9 | B9 | 0.126
10 | B10 | 0.34
11 | B11 | 0.0399
12 | B12 | 0.196
13 | B13 | 0.108
14 | B14 | 0.0482
15 | B15 | 0.23
16 | B16 | 0.0965

Row | Binder | median log2 fold change
17 | B17 | 0.111
18 | B18 | -0.0487
19 | B19 | 0.119
20 | B20 | 0.0857
21 | B21 | -0.134
22 | B22 | -0.0622
23 | B23 | 0.294
24 | B24 | 0.157
25 | B25 | 0.127
26 | B26 | 0.1
27 | B27 | -0.132
28 | B28 | -0.623
29 | B29 | 0.171
30 | B30 | -0.165
31 | B31 | 0.127
32 | B32 | 0.0938
